The nature of test [1]: qHTS assay to identify small molecule agonists of the NFkB signaling pathway (AID 1159509; active = well fitted curve in the direction sought with a large enough effect in the signal ratio in the repeat runs, not every such curve was filed as active; the % refers to the signal ratio; note: series mostly up to about 61 µM). An outline of the steps:
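After overnight attachment, reporter cells received test compounds, DMSO or positive controls and were incubated 5 hr at 37 C. FRET substrate was then added for 1.5 hr at room temperature before dual-emission fluorescence reading.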
In general terms: qHTS replaces the single test concentration by a dilution series.

The nature of test [2]: qHTS assay to identify small molecule agonists of the NFkB signaling pathway - cell viability counter screen (AID 1159515; calls by dose curve; note: series mostly up to about 61 µM; nearly all actives have a fitted effect of over 55% in size). Put shortly: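 Viability in NFkB-bla ME-180 cells was measured by CellTiter-Glo luminescence, 30 min room temperature, in wells already treated 5 hr with compounds and read for reporter FRET.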
Test [3] can be described thus: qHTS assay to identify small molecule agonists of the endoplasmic reticulum stress response signaling pathway (AID 1159516; active = well fitted activation curve with a large enough effect in the signal ratio in the repeat runs, not every such curve was filed as active; the % refers to the signal ratio). An outline of the steps:
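ER stress element reporter (bla) in HeLa. 1,500 cells/well, overnight attachment; 5 hr compound; 2 hr RT substrate; dual-emission fluorescence.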

The nature of test [4]: qHTS assay to identify small molecule agonists of the endoplasmic reticulum stress response signaling pathway - cell viability counter screen (AID 1159517; calls by dose curve;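 note: HeLa cells carrying an ER stress response element beta-lactamase reporter; series mostly up to about 61 µM; nearly all actives have a fitted effect of over 50% in size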). An outline of the steps:
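Cells, HeLa ESRE-bla; density, 1,500/well; dosing, 5 hr at 37 C, 5% CO2; readout, CellTiter-Glo luminescence after 30 min RT.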

Test [5] is described as follows: qHTS assay to identify small molecule antagonists of the retinoid-related orphan receptor gamma (ROR-gamma) signaling pathway - cell viability counter screen (AID 1159520). Note: nearly all actives have a fitted effect of over 50% in size. Put shortly: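 Cytotoxicity was read from cellular ATP (CellTiter-Glo luminescence) after 16 hr at 37 C with 1 uM doxycycline induction. The inducer was added 2 hr after compound transfer to Tet-on ROR gamma CHO cells.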

Test [6] has as its target Nuclear receptor ROR-gamma (Homo sapiens) (UniProt P51449). The test can be described thus: qHTS assay to identify small molecule antagonists of the retinoid-related orphan receptor gamma (ROR-gamma) signaling pathway (AID 1159521; note: nearly all actives have a fitted effect of over 50% in size; note: potency is the fitted concentration of half-maximal effect). An outline of the steps: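 Readout: ONE-Glo luciferase luminescence, 30 min at room temperature. System: Tet-on RORγ CHO, RORE-LUC. Sequence: compound 2 h, doxycycline 1 uM final, 16 h at 37 C.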

Test [7] in a line: qHTS assay to identify small molecule agonists of the AP-1 signaling pathway - cell viability counter screen (AID 1159525; calls by dose curve; note: nearly all actives have a fitted effect of over 55% in size). Put shortly: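 Luminescent ATP readout (Cell Titer Glo, 30 min RT), normalised to DMSO and tetra n-octyl ammonium bromide controls. Cells were ME-180 AP-1-bla in 0.5% dialyzed FBS Opti-MEM, with a 5 h, 37 °C compound exposure.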
A short description of test [8]: qHTS assay to identify small molecule agonists of the AP-1 signaling pathway (AID 1159526; calls by dose curve).
Test [9] in a line: qHTS assay to identify small molecule agonists of the RXR signaling pathway - cell viability counter screen (AID 1159529).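 Note: HEK 293T cells carrying an RXR-alpha UAS beta-lactamase reporter; series mostly up to about 77 µM; nearly all actives have a fitted effect of over 50% in size.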 Put shortly:
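Tox21 10K compounds were tested for cytotoxicity against GeneBLAzer RXR-alpha HEK 293T cells grown in 2% charcoal-stripped FBS. Exposure lasted 16 hr at 37 C, 5% CO2; viability read by CellTiter-Glo luminescence.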

A short description of test [10]: qHTS assay to identify small molecule antagonists of the retinoid acid receptor (RAR) signaling pathway - cell viability counter screen (AID 1159551). Note: nearly all actives have a fitted effect of over 35% in size. An outline of the steps:
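Following overnight attachment, C3RL4 reporter cells received DMSO-dissolved compounds and then retinol (1 uM final). Six hours later at 37 C, ATP content was measured by CellTiter-Glo luminescence.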

Test [11] can be described thus: qHTS assay to identify small molecule antagonists of the retinoic acid receptor (RAR) signaling pathway (AID 1159552; note: nearly all actives have a fitted effect of over 50% in size). An outline of the steps:
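Overnight-plated C3RL4 reporter cells get compound, then retinol to 1 uM final; plates sit 6 hr at 37 C, 5% CO2. A luciferase reagent is added and light output recorded after 30 min at room temperature.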

Test [12] can be described thus: qHTS assay to identify small molecule agonists of the retinoic acid receptor (RAR) signaling pathway (AID 1159553). Note: potency is the fitted concentration of half-maximal effect. Put shortly:
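Cell line C3RL4, RARE luciferase reporter. Treatment: compounds in DMSO, 6 hr, 37 C, 5% CO2, after overnight plating. Detection: luminescence, 30 min RT after reagent.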

Test [13] can be described thus: qHTS assay to identify small molecule antagonists of the estrogen related receptor (ERR) signaling pathway from Tox21 library - cell viability counter screen (AID 1224834). Note: nearly all actives have a fitted effect of over 30% in size. Note: potency is the fitted concentration of half-maximal effect. An outline of the steps:
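Viability readout (CellTiter-Fluor fluorescence, 30 min at 37 C) multiplexed with the ERR assay; cells treated 17.5 h at 37 C with compounds delivered in DMSO.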

The source of these data is PubChem BioAssay (Tox21).

Several values for one entry are separate records, joined by “and”; a condition that tells them apart may be missing. Identical values can stand only once. Records with an inconclusive call do not appear. Activity calls are given as the source filed them. Unless noted, calls come from the whole dose curve; as a rule, active = well fitted curve in the direction sought with a large enough effect in the repeat runs; inconclusive = weak or mixed curves; inactive = no such curve, though single readings can be large; an effect the other way counts as inactive or inconclusive.

For the compound `C[Si](C)(C)O[Si](C)(C)C`, the compound was called inactive in test [1] and in test [8]. In addition, the Potency result in [2], in test [3], in test [4], in test [5], in test [6] and in test [7] was “inactive” each time. Also, the Potency entry in test [9], in test [10], in [11] and in test [12] was “inactive” each time.
Take `Nc1ccc(Cl)cc1Cl`: the outcome in test [1] and in [8] was inactive. Besides, the Potency result in test [2], in [3], in [4], in [5], in test [6] and in test [7] was “inactive” in each case. Besides, the Potency entry in test [9], in test [10], in test [11] and in test [12] was “inactive” in each case.
Turning to `C[C@]12CC[C@H]3[C@@H](CCC4=CC(=O)CC[C@@]43C)[C@@H]1CC[C@@H]2C(=O)CO`, the call in [1] and in test [8] was inactive. In addition, the Potency result in test [2], in test [3], in [4], in [5], in [7] and in [9] was “inactive” in each case. For the same compound, the Potency result in test [10] and in [13] was “inactive” each time. In test [6], the Potency is 27.3 µM (active).
As for `CCCCNS(=O)(=O)c1ccccc1`, the outcome in [1] and in test [8] was inactive. In addition, the Potency result in test [2], in test [3], in test [4], in test [5], in test [6] and in test [7] was “inactive” throughout. Further, the Potency result in test [9], in test [10], in test [11] and in test [12] was “inactive” in each case.
On to `C/C=C/C(=O)O`, for which the compound was called inactive in test [1] and in [8]. Moreover, the Potency entry in test [2], in [3], in [4], in [5], in test [6] and in test [7] was “inactive” each time. Besides, the Potency result in test [9], in [10], in test [11] and in [12] was “inactive” throughout.
On to `Cc1ccc(C(=O)c2cc(O)c(O)c([N+](=O)[O-])c2)cc1`, for which the compound was classed as inactive in [1] and in test [8]. Moreover, the Potency entry in [2], in test [3], in test [4], in test [5], in [7] and in test [9] was “inactive” throughout. The Potency result in test [10] was “inactive”. Moreover, the Potency in [6] is 27.3 µM (active) and 26.6 µM (active); in [13] it was 43.3 µM (active).
Consider `CCCCOCCOCCO`, for which the outcome in [1] and in test [8] was inactive. The Potency entry in test [2], in test [3], in [4], in [5], in [6] and in test [7] was “inactive” throughout. Moreover, the Potency entry in test [9], in test [10], in test [11], in [12] and in test [13] was “inactive” each time.
On to `Cc1cccc(N(C)C(=S)Oc2ccc3ccccc3c2)c1`, for which the call in test [1] and in test [8] was inactive. The Potency result in test [2], in [3], in test [4], in test [5], in test [6] and in [7] was “inactive” each time. The Potency result in test [10] and in [11] was “inactive” throughout. For the same compound, the Potency in test [12] is 2.43 µM (active) and 13.3 µM (active).
For `CC(C)(C)NC(=O)[C@H]1CC[C@H]2[C@@H]3CC[C@H]4NC(=O)C=C[C@]4(C)[C@H]3CC[C@]12C`, the result in test [1] and in test [8] was inactive. The Potency result in test [2], in test [3], in test [4], in [5], in test [6] and in [7] was “inactive” each time. The Potency result in test [10], in test [11], in [12] and in [13] was “inactive” throughout.
As to `CCCCC(CC)COC(=O)c1ccc(N(C)C)cc1` (stereo not drawn), the outcome in [1] and in test [8] was inactive. The Potency entry in test [2], in test [3], in test [4], in [5], in [6] and in test [7] was “inactive” throughout. The Potency result in [9], in test [10], in test [11] and in [12] was “inactive” each time.
